Results reported in article PMC5540273 (PLoS ONE, 2017).

The compounds below were run on T1, DMPK2. Details: concentration: 1 μM, replicates: in singlicate; n = 1.
T1 construct: gene CDC42BPG
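Further: KINOMEscan kinase panel screen.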

Structure (SMILES) | %Inh
CN1C(=O)C(Nc2ccccc2)=C(c2ccccc2)C1=O [SB-300079] | 0%
CCC(=O)c1c(-c2ccccc2)c2cc(Cl)ccc2c(=O)n1Cc1ccc(C(=O)O)cc1 | 0%
COc1cc(Nc2nccc(N3CCC(NC(=O)C(C)c4ccc(Cl)cc4)C3)n2)cc(OC)c1OC (stereo not drawn) [GSK1379757] | 8%
O=C(NCc1cccs1)c1cc(C(=O)c2c(Cl)cccc2Cl)c[nH]1 [GW823670] | 4%
Cl.c1ccc(Cn2cnc3cc(Nc4ncnc5ccccc45)ccc32)cc1 [GW272142] | 11%
COc1cc2ncn(-c3cc(OCc4ccc(S(C)(=O)=O)cc4)c(C(N)=O)s3)c2cc1OC [GW869979] | 10%
CCS(=O)c1ccc(-c2coc3ccc(-c4nnc(C)o4)cc23)cc1 (stereo not drawn) | 0%
O=C(Nc1n[nH]c2nc(-c3ccccc3)c(Br)cc12)C1CC1 [SB-708998] | 0%
Cl.NS(=O)(=O)c1cccc(Nc2cc(-c3ccc(F)cc3)n[nH]2)c1 [GW824645] | 0%
COC(=O)c1c(-c2ccccc2)c2cc(Br)ccc2c(=O)n1Cc1ccc(NC(=O)CCC(=O)O)cc1 | 0%
CCCNC(=O)Nc1ccc(Oc2ncnc3ccn(C)c23)cc1 | 0%
FC(F)(F)c1ccc(-c2ncn(CCCN3CCOCC3)c2-c2ccncc2)cc1 [SB-217780] | 1%
Cc1c(Cn2c(C)nn3c(=O)cc(N4CCO[C@H](C)C4)nc23)cccc1C(F)(F)F [GSK2373690] | 5%
COc1cccc(-n2cnc3c(N)ncnc32)c1 [SKF-97416] | 7%
Nc1nc(N)c2nc(-c3ccccc3)[nH]c2n1 [SKF-12778] | 0%
COc1ccc(CNC(=O)NC2CCN(c3ccnc(Nc4ccc(F)cc4)n3)C2)cc1 (stereo not drawn) [GSK1379706] | 16%
COc1cccc(C2=C(N(C)c3ccccc3)C(=O)NC2=O)c1 [SB-334865] | 0%
COc1ccc(-c2cc3c(C)nc(N)nc3n([C@H]3CC[C@H](OCCO)CC3)c2=O)cn1 | 0%

Structure (SMILES) | %Inh
Nc1ncnc2c1ncn2-c1cccc2ccccc12 [SKF-97184] | 0%
Cc1ccc(-c2ccc3c(ccc4sc5c(c43)NC[C@@H](C)N=C5N(C)C)n2)cn1 | 0%
COc1cccc(C2=C(Nc3cccc(C(=O)O)c3)C(=O)NC2=O)c1 [SB-390770] | 4%
Cc1nc(N(C)[C@H]2CN(C(=O)CC#N)CC[C@H]2C)c2cc[nH]c2n1 | 5%
CN(C)c1cc(-c2ccc3c(N)n[nH]c3c2)nc(N)n1 [GSK2219329] | 5%
COc1ccc(-c2cc3c(C)nc(N)nc3n([C@H]3CC[C@H](O)CC3)c2=O)cn1 | 0%
OCCCNc1nccc(-c2c(-c3cccc(C(F)(F)F)c3)nn3cc(C(F)(F)F)ccc23)n1 [GW630813] | 39%
O=C(Nc1n[nH]c2cc(-c3ccccc3F)ccc12)C1CC1 [SB-733371] | 0%
Nc1nc(-c2ccccc2F)c(-c2ccnc3ccccc23)s1 [GW560459] | 3%
Cn1c(=O)c(F)c(Nc2ccc(I)cc2F)c2c(=O)n(OC[C@H](O)CO)cnc21 | 20%
Cc1cc(Nc2nc(-c3cccc(C)n3)nc3ccccc23)ccn1 [GW872411] | 2%
COc1cc2nccc(Nc3ccc(OCc4ccc(NC(C)=O)cc4)cc3)c2cc1OC.Cl [GW440135] | 0%
Cc1nnc(-c2ccc(C)c(-c3ccc(C(=O)O)cc3)c2)o1 [GW608005] | 0%
CCS(=O)(=O)c1ccc(OC)c(Nc2ncc(-c3ccc(F)cc3)o2)c1.Cl [GW591947] | 13%
CCc1ccc(-c2ccc3c(c2)-c2nn(C)cc2S(=O)(=O)N3C)cc1 | 0%
CCC(=O)c1c(-c2ccccc2)c2cc(Cl)ccc2c(=O)n1Cc1cc(S(C)(=O)=O)n(CCC(C)(C)O)n1 | 17%
C[C@@H]1CC[C@H](C(=O)NC2CCCCC2)CN1c1cc(-c2ccc3c(N)n[nH]c3c2)nc(N)n1 [GSK2291363] | 23%
O=c1cc(N2CCOCC2)nc2n(Cc3ccc(F)c(Cl)c3)ccn12 [GSK2297099] | 0%

These compounds were tested on DMPK. Details: concentration: 1 μM, replicates: in singlicate; n = 1.

Structure (SMILES) | %Inh
CN1C(=O)C(Nc2ccccc2)=C(c2ccccc2)C1=O [SB-300079] | 0%
CCC(=O)c1c(-c2ccccc2)c2cc(Cl)ccc2c(=O)n1Cc1ccc(C(=O)O)cc1 | 0%
COc1cc(Nc2nccc(N3CCC(NC(=O)C(C)c4ccc(Cl)cc4)C3)n2)cc(OC)c1OC (stereo not drawn) [GSK1379757] | 0%
O=C(NCc1cccs1)c1cc(C(=O)c2c(Cl)cccc2Cl)c[nH]1 [GW823670] | 6%
Cl.c1ccc(Cn2cnc3cc(Nc4ncnc5ccccc45)ccc32)cc1 [GW272142] | 0%
COc1cc2ncn(-c3cc(OCc4ccc(S(C)(=O)=O)cc4)c(C(N)=O)s3)c2cc1OC [GW869979] | 0%
CCS(=O)c1ccc(-c2coc3ccc(-c4nnc(C)o4)cc23)cc1 (stereo not drawn) | 6%
O=C(Nc1n[nH]c2nc(-c3ccccc3)c(Br)cc12)C1CC1 [SB-708998] | 0%
Cl.NS(=O)(=O)c1cccc(Nc2cc(-c3ccc(F)cc3)n[nH]2)c1 [GW824645] | 1%
COC(=O)c1c(-c2ccccc2)c2cc(Br)ccc2c(=O)n1Cc1ccc(NC(=O)CCC(=O)O)cc1 | 0%
CCCNC(=O)Nc1ccc(Oc2ncnc3ccn(C)c23)cc1 | 0%
FC(F)(F)c1ccc(-c2ncn(CCCN3CCOCC3)c2-c2ccncc2)cc1 [SB-217780] | 28%
Cc1c(Cn2c(C)nn3c(=O)cc(N4CCO[C@H](C)C4)nc23)cccc1C(F)(F)F [GSK2373690] | 23%
COc1cccc(-n2cnc3c(N)ncnc32)c1 [SKF-97416] | 11%
Nc1nc(N)c2nc(-c3ccccc3)[nH]c2n1 [SKF-12778] | 25%
COc1ccc(CNC(=O)NC2CCN(c3ccnc(Nc4ccc(F)cc4)n3)C2)cc1 (stereo not drawn) [GSK1379706] | 0%
COc1cccc(C2=C(N(C)c3ccccc3)C(=O)NC2=O)c1 [SB-334865] | 0%
COc1ccc(-c2cc3c(C)nc(N)nc3n([C@H]3CC[C@H](OCCO)CC3)c2=O)cn1 | 8%

Structure (SMILES) | %Inh
Nc1ncnc2c1ncn2-c1cccc2ccccc12 [SKF-97184] | 0%
Cc1ccc(-c2ccc3c(ccc4sc5c(c43)NC[C@@H](C)N=C5N(C)C)n2)cn1 | 0%
COc1cccc(C2=C(Nc3cccc(C(=O)O)c3)C(=O)NC2=O)c1 [SB-390770] | 0%
Cc1nc(N(C)[C@H]2CN(C(=O)CC#N)CC[C@H]2C)c2cc[nH]c2n1 | 0%
CN(C)c1cc(-c2ccc3c(N)n[nH]c3c2)nc(N)n1 [GSK2219329] | 0%
COc1ccc(-c2cc3c(C)nc(N)nc3n([C@H]3CC[C@H](O)CC3)c2=O)cn1 | 0%
OCCCNc1nccc(-c2c(-c3cccc(C(F)(F)F)c3)nn3cc(C(F)(F)F)ccc23)n1 [GW630813] | 0%
O=C(Nc1n[nH]c2cc(-c3ccccc3F)ccc12)C1CC1 [SB-733371] | 0%
Nc1nc(-c2ccccc2F)c(-c2ccnc3ccccc23)s1 [GW560459] | 0%
Cn1c(=O)c(F)c(Nc2ccc(I)cc2F)c2c(=O)n(OC[C@H](O)CO)cnc21 | 17%
Cc1cc(Nc2nc(-c3cccc(C)n3)nc3ccccc23)ccn1 [GW872411] | 0%
COc1cc2nccc(Nc3ccc(OCc4ccc(NC(C)=O)cc4)cc3)c2cc1OC.Cl [GW440135] | 0%
Cc1nnc(-c2ccc(C)c(-c3ccc(C(=O)O)cc3)c2)o1 [GW608005] | 0%
CCS(=O)(=O)c1ccc(OC)c(Nc2ncc(-c3ccc(F)cc3)o2)c1.Cl [GW591947] | 6%
CCc1ccc(-c2ccc3c(c2)-c2nn(C)cc2S(=O)(=O)N3C)cc1 | 0%
CCC(=O)c1c(-c2ccccc2)c2cc(Cl)ccc2c(=O)n1Cc1cc(S(C)(=O)=O)n(CCC(C)(C)O)n1 | 11%
C[C@@H]1CC[C@H](C(=O)NC2CCCCC2)CN1c1cc(-c2ccc3c(N)n[nH]c3c2)nc(N)n1 [GSK2291363] | 0%
O=c1cc(N2CCOCC2)nc2n(Cc3ccc(F)c(Cl)c3)ccn12 [GSK2297099] | 0%
